In the library only some 2.5% were active in any assay of this set; here they are far more common.
NSD2 inh: NSD2 histone methyltransferase inhibitors, primary screen, biochemical, AlphaScreen, single concentration, set 2 | NSD2 peptide methylation, 120 min | hit rate 0.54% among 310,000 | inhibition, % at 12.5 µM | Histone-lysine N-methyltransferase NSD2 (Homo sapiens), O96028; in the data active = inhibition above about 50%
CASP6 VEID inh: human caspase-6 inhibitors, primary screen, biochemical, VEID-R110 fluorescence, single point, set 2; purified caspase-6, Z-VEID-R110 cleavage fluorescence; inhibition, % at 12.5 µM; hit rate 0.53% among 350,000;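 active = mean inhibition across replicates at least about 35%, with every replicate also reaching that limit, limit read from the data; inconclusive = only one of the two criteria met; inactive = neither criterion met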
MLL AF4-AF9 inh: inhibitors of AF4 peptide binding to AF9, primary screen, biochemical, AlphaScreen, biotin-AF4 peptide, FLAG-AF9, single point | Protein AF-9 (Homo sapiens), P42568 | hit rate 0.47% among 350,000 | AID 651704, 2012 | inhibition, % at 10 µM;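 active = every replicate reaching a set inhibition limit, whatever the replicate mean, cut at about 25% in these data; inconclusive = mean inhibition reaches that limit but some replicates miss it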
Target sequence (P42568 whole entry, looked up): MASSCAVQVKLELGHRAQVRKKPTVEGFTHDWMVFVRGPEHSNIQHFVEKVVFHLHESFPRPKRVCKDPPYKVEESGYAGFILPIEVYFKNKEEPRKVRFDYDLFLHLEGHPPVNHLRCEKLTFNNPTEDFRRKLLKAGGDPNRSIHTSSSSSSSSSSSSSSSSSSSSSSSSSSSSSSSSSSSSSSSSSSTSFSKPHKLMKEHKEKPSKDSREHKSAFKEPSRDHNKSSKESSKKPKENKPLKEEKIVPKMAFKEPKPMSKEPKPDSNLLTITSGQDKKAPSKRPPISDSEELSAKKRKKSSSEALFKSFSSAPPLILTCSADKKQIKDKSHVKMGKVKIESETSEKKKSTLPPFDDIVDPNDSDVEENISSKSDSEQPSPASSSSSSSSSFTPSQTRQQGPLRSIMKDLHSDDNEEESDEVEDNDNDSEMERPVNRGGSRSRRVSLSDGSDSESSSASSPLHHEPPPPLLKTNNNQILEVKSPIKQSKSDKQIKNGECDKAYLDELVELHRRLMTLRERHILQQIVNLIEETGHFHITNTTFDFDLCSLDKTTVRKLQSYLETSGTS
RAD52 inh: RAD52 DNA annealing inhibitors, primary screen, biochemical, FRET, single point, set 2; recombinant RAD52 DNA annealing, FRET fluorescence; inhibition, % at 18.7 µM; hit rate 0.46% among 360,000;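 active = every replicate showing at least 50% inhibition; inconclusive = mean inhibition at least 50% but not in every replicate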
Ecoli rRNA inh: reduced GFP signal of wild-type E. coli, primary screen, bacterial rRNA inhibitor project, GFP/RFP fluorescence, OD600, single point | E. coli WT GFP vs humanized-ribosome RFP mutants, 24 h; stronger effect = lower value; DMSO median 0, no signal -100 | GFP signal change (wild-type ribosome), % (test concentration not listed) | hit rate 1.6% among 350,000;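 active = significant combined selectivity score with lowered wild-type GFP, culture density cut under 30%, mutant RFP and density less affected; inactive = any of these conditions unmet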
AlphaScreen intf: AlphaScreen signal interference counter-screen, dose response, artefact control, biochemical, cherry-picked samples, luminescence; shares compounds with MLL AF4-AF9 inh; AC50, µM (top dose mostly 12 µM); hit rate 45% among 530; AID 720494, 2013; cut-off not given, nearly all actives have AC50 up to about 14 µM
RAD52 DNA ctr: DNA-binding compounds via dye displacement, dose response, artefact control for RAD52 inhibitor project, biochemical, fluorescence polarization, cherry-pick. AC50, µM. shares compounds with RAD52 inh. Salmon sperm DNA/acridine orange FP displacement. hit rate 8% among 1,000;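 active = fitted half-maximal concentration for signal loss at or below twice the highest dose tested, in every separate run, actives reach about 64 µM in these data; inconclusive = runs disagree, or flat partial signal loss, or poor fit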
Of the large screens only hits and unclear results are named; the others gave an inactive call (follow-up assays come after a bar, where shown); ! = repeats disagree.

CCCCC(=O)N/N=C/c1c(O)n(CCc2ccccc2)c(=O)[nH]c1=O	none
C[C@]12CCC(=O)C=C1CCC1C2CC[C@@]2(C)C1CC[C@@H]2O (stereo partly specified)	none
COc1ccc(C#Cc2ccc([C@H]3[C@H](CO)N4CCCCN(C(=O)Cc5ccncc5)C[C@@H]34)cc2)cc1	none (no result: NSD2 inh)
COC(=O)[C@@H]1[C@@H](CO)[C@@H]2Cn3c(ccc(-c4cccc(OC)c4)c3=O)[C@H]1N2C(=O)c1cnccn1	none (no result: NSD2 inh)
CCN(CCCl)c1cc(CN(C)C)cc(NC(=O)c2ccc(C(=O)Nc3cc(CN(C)C)cc(N(CC)CCCl)c3)cc2)c1	MLL AF4-AF9 inh 70, RAD52 inh 105 | AlphaScreen intf 2.5µM | RAD52 DNA ctr inconclusive
CC12C=CC(=O)C=C1CCC1C2C(=O)CC2(C)C(=O)CCC12 (stereo unspecified)	none
Cc1ccc(OC(=O)N(C)C[C@H]2OCc3ccccc3-c3c(n(C)c4ccccc34)C(=O)N([C@H](C)CO)C[C@H]2C)cc1	none (no result: NSD2 inh)
CCCCC(=O)N/N=C/c1c(O)n(Cc2ccc(F)cc2)c(=O)[nH]c1=O	Ecoli rRNA inh -27
OCCNCCc1c[nH]c2ccc(OCc3ccccc3)cc12	none
CSCCC(c1nnnn1C1CCCCC1)N1CCC(n2c(=O)[nH]c3ccccc32)CC1 (stereo unspecified)	MLL AF4-AF9 inh 34 (no result: NSD2 inh) | AlphaScreen intf inactive
O=c1[nH]c2ccccc2n1C1CCN(C(c2nnnn2C2CCCCC2)C2CC2)CC1 (stereo unspecified)	MLL AF4-AF9 inh 36 (no result: NSD2 inh) | AlphaScreen intf inactive
COc1ccc(-c2ccc([C@@H]3[C@H](CO)N4CCCCN(C(=O)Cc5ccccc5)C[C@@H]34)cc2)cc1	none (no result: NSD2 inh)
COC(=O)[C@@H]1[C@@H](CO)[C@@H]2Cn3c(ccc(-c4ccccc4)c3=O)[C@H]1N2CC1CCOCC1	none (no result: NSD2 inh)
CCC1CN2CCc3cc(OC)c(OC)cc3C2CC1CC1NCCc2c1[nH]c1ccc(O)cc21 (stereo unspecified)	MLL AF4-AF9 inh inconclusive | AlphaScreen intf inactive
C[C@]12CCC(=O)C=C1CC[C@@H]1C2[C@H](O)C[C@]2(C)C(=O)CCC12 (stereo partly specified)	Ecoli rRNA inh -26
Cc1c(P(=S)(c2ccccc2)c2ccccc2)[n+]2ccccc2n1C	MLL AF4-AF9 inh 66!, RAD52 inh 97! | AlphaScreen intf inactive | RAD52 DNA ctr inactive
Cc1c(P(=S)(c2ccccc2)c2ccccc2)c2ccccc2n1C	none (no result: CASP6 VEID inh, MLL AF4-AF9 inh, RAD52 inh, Ecoli rRNA inh)
CN(C)C1C(=O)C(C(N)=O)=C(O)C2(O)C(=O)C3=C(O)c4c(O)cccc4C(C)(O)C3C(O)C12 (stereo unspecified)	CASP6 VEID inh 53 (no result: NSD2 inh)
COc1ccc2c(c1OC)CN1CCc3cc4c(cc3C1C2)OCO4 (stereo unspecified)	none (no result: NSD2 inh, CASP6 VEID inh)
C[C@]12C=CC(=O)C=C1CC[C@@H]1[C@@H]2CC[C@]2(C)C(=O)CC[C@@H]12	Ecoli rRNA inh -23 (no result: NSD2 inh)
CC(C)C(=O)NC(Oc1ccccc1Cl)C(Cl)(Cl)Cl (stereo unspecified)	Ecoli rRNA inh -14 (no result: NSD2 inh)
C=CCN1[C@@H]2CN(C(=O)NC(C)C)C[C@H]1C2c1ccccc1 (stereo partly specified)	none (no result: NSD2 inh, CASP6 VEID inh, MLL AF4-AF9 inh, RAD52 inh)
CC(=O)N1C[C@@H]2N[C@H](C1)C2c1ccccc1 (stereo partly specified)	none (no result: NSD2 inh, CASP6 VEID inh, MLL AF4-AF9 inh, RAD52 inh)
CNC(=S)N(C)CCc1cc2c(c(OC)c1C=C1C(=O)NC(=O)NC1=O)OCO2	MLL AF4-AF9 inh 65
O=C(Cc1ccccc1)N1CC2(C1)[C@@H](c1ccccc1)[C@H](CO)N2Cc1cccc(F)c1	none (no result: NSD2 inh, CASP6 VEID inh, MLL AF4-AF9 inh, RAD52 inh)
Cc1[nH]c2ccc(OCc3ccccc3)cc2c1CCN	MLL AF4-AF9 inh 41 | AlphaScreen intf inactive
